# Experimental data as given in PubChem BioAssay (NCATS).
# Values joined by “and” are separate entries in the source; they are usually repeats but may differ in a detail not shown here. Identical values can stand only once. Values without a mark were called inactive. Records with an inconclusive call do not appear. A call without a number means that no potency is given here. Some compounds were tested as several samples or in several runs, with calls that do not always agree. Active and inactive are the calls of the source. Unless noted, calls follow the shape of the dose curve; as a rule, active = well fitted curve in the direction sought with a large enough effect; inconclusive = small, poorly fitted or top-dose-only effect, or another doubt; inactive = no such curve, though single readings can be large; an effect the other way counts as inactive or inconclusive.
# How the values were obtained:
# [1] = tested on: UISO; experiment: qHTS assay to identify novel small-molecules to repurpose for Merkel cell carcinoma treatment (AID 1296009); conditions: MCC and control cell lines, CellTiter-Glo viability, 72 h; series mostly up to 46 µM; also: nearly all actives have a fitted effect of over 60% in size; also: potency is read from the fitted curve at half-maximal effect
# Summary of the method: (§1)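 Cell viability measured by CellTiter-Glo following 72 hr compound treatment at 37 degree celsius, with NPC and MIPE libraries tested in 8- and 11-point concentration series.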
# [2] = tested on: WaGa; experiment: as above; conditions: MCC and control cell lines, CellTiter-Glo viability, 72 h; series mostly up to 46 µM
# Summary of the method: as §1
# [3] = tested on: C33A; experiment: Primary qHTS to identify gynecologic anti-cancer compounds using libraries of approved drugs and bioactive compounds (AID 1345084); conditions: Gynecologic cancer cell panel viability, ATPlite luminescence, 48 h; series mostly up to 57.5 µM; also: nearly all actives have a fitted effect of over 55% in size; also: potency is read from the fitted curve at half-maximal effect
# Summary of the method: (§2)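 In this quantitative HTS, cell killing is estimated from loss of ATP-dependent luciferase light. Cells see five compound concentrations over a 48 h exposure.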
# [4] = tested on: CASKI; experiment: as above; conditions: Gynecologic cancer cell panel viability, ATPlite luminescence, 48 h; series mostly up to 57.5 µM
# Summary of the method: as §2
# [5] = tested on: Es-2; experiment: as above; conditions: Gynecologic cancer cell panel viability, ATPlite luminescence, 48 h; series mostly up to 57.5 µM
# Summary of the method: as §2
# [6] = tested on: HeLa; experiment: as above; conditions: Gynecologic cancer cell panel viability, ATPlite luminescence, 48 h; series mostly up to 57.5 µM
# Summary of the method: as §2
# [7] = tested on: Hek293T; experiment: as above; conditions: Gynecologic cancer cell panel viability, ATPlite luminescence, 48 h, control line for the selectivity index; series mostly up to 57.5 µM
# Summary of the method: as §2
# [8] = tested on: JEG-3; experiment: as above; conditions: Gynecologic cancer cell panel viability, ATPlite luminescence, 48 h; series mostly up to 57.5 µM
# Summary of the method: as §2
# [9] = tested on: OV90; experiment: as above; conditions: Gynecologic cancer cell panel viability, ATPlite luminescence, 48 h; series mostly up to 57.5 µM
# Summary of the method: as §2
# [10] = tested on: PA-1; experiment: as above; conditions: Gynecologic cancer cell panel viability, ATPlite luminescence, 48 h; series mostly up to 57.5 µM
# Summary of the method: as §2
# [11] = tested on: SKOV3; experiment: as above; conditions: Gynecologic cancer cell panel viability, ATPlite luminescence, 48 h; series mostly up to 57.5 µM
# Summary of the method: as §2
# [12] = tested on: Tov-21-G; experiment: as above; conditions: Gynecologic cancer cell panel viability, ATPlite luminescence, 48 h; series mostly up to 57.5 µM
# Summary of the method: as §2
# [13] = tested on: Tov112D; experiment: as above; conditions: Gynecologic cancer cell panel viability, ATPlite luminescence, 48 h; series mostly up to 57.5 µM
# Summary of the method: as §2
# [14] = Drug repurposing screens with cells derived from glioblastoma tumor samples (AID 1345199); conditions: GBM patient neurospheres viability, ATP luminescence, 48 h; also: nearly all actives have a fitted effect of over 40% in size; also: potency is read from the fitted curve at half-maximal effect
# Summary of the method: (§3)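 Primary testing used CD133+ neurospheres from four GBM patients, seven concentrations, 48 h exposure and ATP-based viability; confirmation added three slower-growing patient lines.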
# [15] = tested on: astro; experiment: as above; conditions: viability, ATP luminescence, 48 h; series mostly up to 45.9 µM
# Summary of the method: as §3
# [16] = tested on: NIH3T3; experiment: qHTS assay to identify novel small-molecules to repurpose for Merkel cell carcinoma treatment (AID 1296009); conditions: MCC and control cell lines, CellTiter-Glo viability, 72 h; at 44.8 µM (top of the series) unless noted; also: nearly all actives have a fitted effect of over 60% in size; also: potency is read from the fitted curve at half-maximal effect
# Summary of the method: as §1
# [17] = tested on: CAOV3; experiment: Primary qHTS to identify gynecologic anti-cancer compounds using libraries of approved drugs and bioactive compounds (AID 1345084); conditions: Gynecologic cancer cell panel viability, ATPlite luminescence, 48 h; series mostly up to 57.5 µM; also: nearly all actives have a fitted effect of over 55% in size; also: potency is read from the fitted curve at half-maximal effect
# Summary of the method: as §2
# [18] = biological target: Nuclear receptor subfamily 1 group I member 2 (Rattus norvegicus) (UniProt Q9R1A7); experiment: qHTS assay for small molecule activators of the rat pregnane X receptor (rPXR) signaling pathway (AID 651751; call rule not given here); conditions: rPXR reporter cells, luciferase (One-Glo), 24 h
# Sequence of Nuclear receptor subfamily 1 group I member 2 (Rattus norvegicus) (Q9R1A7 whole entry, looked up): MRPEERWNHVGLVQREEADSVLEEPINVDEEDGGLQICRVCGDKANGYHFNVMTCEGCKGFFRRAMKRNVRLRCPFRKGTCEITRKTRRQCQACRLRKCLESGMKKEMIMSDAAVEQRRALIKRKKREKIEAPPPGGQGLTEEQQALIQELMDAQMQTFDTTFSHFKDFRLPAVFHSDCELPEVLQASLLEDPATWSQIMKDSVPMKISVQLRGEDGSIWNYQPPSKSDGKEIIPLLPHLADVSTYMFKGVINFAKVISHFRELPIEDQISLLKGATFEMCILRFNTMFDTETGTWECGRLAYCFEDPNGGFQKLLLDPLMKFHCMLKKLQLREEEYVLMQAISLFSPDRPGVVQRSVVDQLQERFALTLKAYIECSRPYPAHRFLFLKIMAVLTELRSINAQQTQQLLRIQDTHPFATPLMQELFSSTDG
# [19] = qHTS assay for small molecule activators of the human pregnane X receptor (PXR) signaling pathway (AID 720659; call rule not given here)
# [20] = at 45.9 µM (top of the series), tumour line B
# [21] = at 45.9 µM (top of the series), tumour line D
# [22] = at 91.6 µM (top of the series), tumour line B
# [23] = at 91.6 µM (top of the series), tumour line D
# [24] = at 46 µM (top of the series), tumour line A
# [25] = at 21.2 µM (top of the series), tumour line B
# [26] = at 21.2 µM (top of the series), tumour line D
# [27] = at 21.3 µM (top of the series), tumour line A
# [28] = at 46.1 µM (top of the series), tumour line C
structure (smiles),measurement,setting,value
COc1cc(CCN)cc(OC)c1OC,Potency,[1],inactive
same,Potency,[2],inactive
same,Potency,[3],inactive
same,outcome,[4],inactive
same,Potency,[5],inactive
same,Potency,[6],inactive
same,outcome,[7],inactive
same,outcome,[8],inactive
same,Potency,[9],inactive
same,Potency,[10],inactive
same,outcome,[11],inactive
same,Potency,[12],inactive
same,Potency,[13],inactive
same,"activity, negative = cell killing","[14]; at 108 µM (top of the series), tumour line B",-15.3%
same,"activity, negative = cell killing","[14]; at 108 µM (top of the series), tumour line D",5.13%
O=C1Nc2ccc(Cl)cc2C(c2ccccc2)=NC1O (centres undefined),"activity, negative = cell killing",[14]; [20],-7.13%
same,"activity, negative = cell killing",[14]; [21],-25.5%
same,"activity, negative = cell killing",[14]; [22],-11.1%
same,"activity, negative = cell killing",[14]; [23],-11.5%
same,Potency,[14]; tumour line A,39.8 µM (active)
COc1ccc2c(c1)C13CCCC[C@@H]1C(C2)N(C)CC3 (some centres undefined),"activity, negative = cell killing",[14]; [20],-6.27%
same,"activity, negative = cell killing",[14]; [21],-5.01%
same,Potency,[14]; tumour line A,35.5 µM (active)
same,Potency,[15],inactive
C[C@]12CC[C@H]3[C@@H](CCC4=CC(=O)CC[C@@H]43)[C@@H]1CC[C@@H]2OC(=O)CCC1CCCCC1,outcome,[16],inactive
same,Potency,[2],18.8 µM (active)
same,Potency,[3],inactive
same,outcome,[17],inactive
same,outcome,[4],inactive
same,Potency,[5],inactive
same,Potency,[6],11.2 µM (active)
same,outcome,[7],inactive
same,outcome,[8],inactive
same,Potency,[9],inactive
same,Potency,[10],inactive
same,outcome,[11],inactive
same,Potency,[12],inactive
same,Potency,[13],inactive
CCCC(C)(COC(N)=O)COC(N)=O,"activity, negative = cell killing",[14]; [20],0.449%
same,"activity, negative = cell killing",[14]; [21],-14.8%
same,"activity, negative = cell killing",[14]; [24],-19.1%
same,max response,[18],3.06% and 3.91%
CCCCCN(C)CCC(O)(P(=O)(O)O)P(=O)(O)O,"activity, negative = cell killing",[14]; [20],-6.41%
same,"activity, negative = cell killing",[14]; [21],-6.48%
same,"activity, negative = cell killing",[14]; [24],-14.8%
same,Potency,[15],inactive
C[C@@H](N)[C@@H](O)c1ccccc1,Potency,[3],inactive
same,outcome,[17],inactive
same,outcome,[4],inactive
same,Potency,[5],inactive
same,Potency,[6],inactive
same,outcome,[7],inactive
same,outcome,[8],inactive
same,Potency,[9],inactive
same,Potency,[10],inactive
same,outcome,[11],inactive
same,Potency,[12],inactive
same,Potency,[13],inactive
same,"activity, negative = cell killing",[14]; [25],-14.5%
same,"activity, negative = cell killing",[14]; [26],16.2%
same,"activity, negative = cell killing",[14]; [27],-20.6%
same,Potency,[15],inactive
Cc1nnc2n1-c1ccc(Cl)cc1C(c1ccccc1Cl)=NC2,"activity, negative = cell killing",[14]; [20],-10.7%
same,"activity, negative = cell killing",[14]; [21],-8.42%
same,"activity, negative = cell killing",[14]; [24],-36.4%
same,Potency,[15],inactive
O=C1c2ccccc2C(=O)C1C(=O)C(c1ccccc1)c1ccccc1,Potency,[1],inactive
same,Potency,[2],23.7 µM (active)
same,Potency,[3],inactive
same,outcome,[17],inactive
same,outcome,[4],inactive
same,Potency,[5],inactive
same,Potency,[6],inactive
same,outcome,[7],inactive
same,outcome,[8],inactive
same,Potency,[9],inactive
same,Potency,[10],inactive
same,outcome,[11],inactive
same,Potency,[12],inactive
same,Potency,[13],inactive
same,"activity, negative = cell killing",[14]; [20],-21.4%
same,"activity, negative = cell killing",[14]; [21],-28.8%
same,"activity, negative = cell killing",[14]; [24],-53.7%
same,"activity, negative = cell killing",[14]; [28],-30.6%
same,outcome,[19],inactive
C[C@]12CC[C@H]3[C@@H](CCC4=CC(=O)CC[C@@H]43)[C@@H]1CC[C@@H]2OC(=O)CCc1ccco1,Potency,[2],inactive
same,Potency,[3],inactive
same,outcome,[4],inactive
same,Potency,[5],inactive
same,Potency,[6],3.16 µM (active)
same,outcome,[7],inactive
same,outcome,[8],inactive
same,Potency,[9],inactive
same,Potency,[10],25.1 µM (active)
same,outcome,[11],inactive
same,Potency,[12],inactive
same,Potency,[13],inactive
CCOP(=S)(OCC)Oc1ccc2c(C)c(Cl)c(=O)oc2c1,Potency,[1],inactive
same,Potency,[3],inactive
same,outcome,[17],inactive
same,outcome,[4],inactive
same,Potency,[5],inactive
same,Potency,[6],inactive
same,outcome,[7],inactive
same,outcome,[8],inactive
same,Potency,[9],inactive
same,Potency,[10],inactive
same,outcome,[11],inactive
same,Potency,[12],inactive
same,Potency,[13],inactive
same,"activity, negative = cell killing",[14]; [20],-3.04%
same,"activity, negative = cell killing",[14]; [21],6.08%
C[C@]1(O)CC[C@H]2[C@@H]3CCC4=CC(=O)CC[C@]4(C)[C@@]3(F)[C@@H](O)C[C@@]21C,"activity, negative = cell killing",[14]; [20],-7.52%
same,"activity, negative = cell killing",[14]; [21],-21.3%
same,Potency,[14]; tumour line A,35.5 µM (active)
same,Potency,[15],inactive
O=C(O)/C=C\C(=O)O,"activity, negative = cell killing",[14]; [20],0.272%
same,"activity, negative = cell killing",[14]; [21],-6.85%
same,"activity, negative = cell killing",[14]; [24],-28.3%
same,"activity, negative = cell killing",[14]; [28],3.02%
same,Potency,[15],inactive
CN[C@@H](C)Cc1ccccc1,"activity, negative = cell killing","[14]; at 91.6 µM (top of the series), tumour line A",-24.4%
same,"activity, negative = cell killing",[14]; [22],-1.76%
same,"activity, negative = cell killing",[14]; [23],4.77%
same,Potency,[15],inactive
CC(=O)OCC1=C(C(=O)O)N2C(=O)[C@@H](N)[C@H]2SC1,Potency,[1],inactive
same,Potency,[3],inactive
same,outcome,[17],inactive
same,outcome,[4],inactive
same,Potency,[5],inactive
same,Potency,[6],inactive
same,outcome,[7],inactive
same,outcome,[8],inactive
same,Potency,[9],inactive
same,Potency,[10],inactive
same,outcome,[11],inactive
same,Potency,[12],inactive
same,Potency,[13],inactive
same,"activity, negative = cell killing",[14]; [25],-6.05%
same,"activity, negative = cell killing",[14]; [26],-13.7%
same,"activity, negative = cell killing",[14]; [27],-21.2%
same,Potency,[15],inactive
CN1C[C@H](C(=O)N[C@]2(C)O[C@@]3(O)[C@@H]4CCCN4C(=O)[C@H](Cc4ccccc4)N3C2=O)C=C2c3cccc4[nH]cc(c34)C[C@H]21,"activity, negative = cell killing",[14]; [20],-13.4%
same,Potency,[14]; tumour line A,14.1 µM (active)
same,max response,[18],10% and -0.133%
O=C1Nc2ccc(Cl)cc2C(c2ccccc2Cl)=NC1O (centres undefined),"activity, negative = cell killing",[14]; [20],0.661%
same,"activity, negative = cell killing",[14]; [21],-9.55%
same,"activity, negative = cell killing",[14]; [24],-25.3%
same,Potency,[15],inactive
